From PubChem
eIF4H inh = human eIF4H binding inhibitors, primary screen, translation initiation inhibitor project, biochemical, uHTS, fluorescence polarization. inhibition, % at 35 µM. hit rate 0.94% among 290,000. eIF4H fluorescence polarization binding assay;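 further: calls also rest on retests at 20 µM and on dose response follow-up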
PABP1 MLLE inh = inhibitors of PABP1 MLLE–PAM2 peptide binding, primary screen, biochemical, fluorescence polarization, FITC-PAM2, GST-MLLE | hit rate 0.36% among 360,000 | Polyadenylate-binding protein 1 (Homo sapiens), P11940 | inhibition, % at 20 µM | AID 588489, 2011; in the data active means inhibition above about 35%, passing the limit was not always enough
PABP FP inh = PABP poly(A) RNA binding inhibitors, primary screen, biochemical, fluorescence polarization, uHTS; inhibition, % at 35 µM; hit rate 1% among 290,000; AID 2014, 2009;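 further: calls also rest on retests at 20 µM and on dose response follow-up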
CRFR2-BP antag = antagonists of CRF-BP/CRF-R2 complex, primary screen, cell-based, HEK293, calcium dye fluorescence, uHTS; CRF-induced calcium fluorescence; inhibition, % at 11.8 µM; hit rate 0.59% among 350,000; AID 588475, 2011;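 active means inhibition of the ligand-induced calcium signal above about 50% at the single tested concentration, limit read from the data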
PHOSPHO1 block = PubChem AID 1565; Phosphoethanolamine/phosphocholine phosphatase (Homo sapiens), Q8TCT1; recombinant PHOSPHO1, absorbance phosphatase assay; inhibition, % at 13.3 µM; hit rate 1.1% among 290,000; in the data active means inhibition above about 60%
Large screens that a line does not name were inactive; ! = a repeat was not active. In the library only some 2.6% were active in any assay of this set; here they are far more common. Unless noted, how the calls were made is not given here.

CC1(C)CC(=O)C(Sc2nnc(-c3ccc(O)cc3)n2CC2CCCO2)C(=O)C1 (centres undefined)	PHOSPHO1 block 85.4
Cc1cccnc1NC(=O)C(C)Oc1ccccc1 (centres undefined)	CRFR2-BP antag 80
O=C(NCc1ccc(F)cc1)c1c2c(nc3ccccc13)CCC2	eIF4H inh 71
CC(=O)c1cccc(OCC(=O)Nc2ccccc2N2CCOCC2)c1	none (no result: eIF4H inh, PABP FP inh, PHOSPHO1 block)
Cc1cccn2c(/C=N/OCc3cccc(F)c3)c(-c3ccc(Cl)cc3)nc12	CRFR2-BP antag 95
COc1ccc(Cl)cc1C(=O)Nc1ccncc1	none
O=C(CCn1nc(-c2ccccc2)ccc1=O)N1CCOCC1	CRFR2-BP antag 120
S=c1[nH]ncn1/N=C/c1ccc(N2CCOCC2)cc1	PHOSPHO1 block 87.9
Cc1cccc(NC(=S)NNC(=O)c2cccc([N+](=O)[O-])c2)c1	none
Cc1ccnc(SC2CC(=O)N(c3ccc(F)cc3)C2=O)n1 (centres undefined)	none
CCNC(=O)C1(C)CCCN(C(=O)c2cc(-c3cccs3)oc2C)C1 (centres undefined)	none (no result: eIF4H inh, PABP FP inh, CRFR2-BP antag, PHOSPHO1 block)
N#CC1=C2SCN(c3ccccc3)CN2C(=O)CC1c1cccs1 (centres undefined)	eIF4H inh 23, PABP FP inh 76, PHOSPHO1 block 81
CCOc1ccc(NC(=O)Nc2cc(C)ccc2F)cc1	CRFR2-BP antag 66
CC(C)[C@H](NC(=O)c1ccco1)C(=O)Nc1ccc(N2CCCCCC2)cc1	none (no result: eIF4H inh, PABP FP inh, PHOSPHO1 block)
Cn1c(SCC(=O)N/N=C/C=C\c2ccco2)nc2ccccc21	eIF4H inh 90, PABP FP inh 56, PHOSPHO1 block 73
COc1cccc(-c2cc(CNC(=O)[C@H]3O[C@@H](n4ccc(N)nc4=O)[C@H](O)[C@@H]3O)no2)c1	none (no result: eIF4H inh, PABP FP inh, CRFR2-BP antag, PHOSPHO1 block)
O=C(COC(=O)c1cccc(NS(=O)(=O)c2ccc(F)c(F)c2)c1)NC(=O)NC1CCCC1	PABP FP inh 6.1
O=C(c1ccccc1)c1nc2ccccc2[nH]c1=O	CRFR2-BP antag 67
COC1(c2ccccc2)NC(=S)NN=C1c1ccccc1 (centres undefined)	PHOSPHO1 block 75.2
N#Cc1cccc(C(=O)Nc2cccc(S(=O)(=O)N3CCCC3)c2)c1	none
NC(=S)Nc1ccc(S(=O)(=O)c2ccc(NC(N)=S)cc2)cc1	PABP1 MLLE inh 43.4
Cc1ccc(S(=O)(=O)N2CCCCC2)cc1NC(=O)c1ccco1	none (no result: eIF4H inh, PABP FP inh, PHOSPHO1 block)
COc1ccc(OC)c(C2C(C(=O)c3ccc(C)o3)=C(O)C(=O)N2CCN2CCOCC2)c1 (centres undefined)	none
CCNC(=S)NNC(=O)CC(C)C	none
Cc1ccc(S(=O)(=O)NCc2ccc(C(=O)N3CCCC3)cc2)cc1	eIF4H inh 6.8, PABP FP inh 78
COCCn1cnnc1SCC(=O)Nc1ccccc1C(=O)Nc1ccc2c(c1)OCO2	eIF4H inh 5.6
O=[N+]([O-])c1ccc(-c2nn(-c3ccccc3)cc2/C=N/n2c(-c3ccncc3)n[nH]c2=S)cc1	none
COc1cc(NCC2COc3c(ccc(OC)c3OC)C2=O)c([N+](=O)[O-])cc1OC (centres undefined)	none (no result: eIF4H inh, PABP FP inh, CRFR2-BP antag, PHOSPHO1 block)
CNC(=O)OCc1ncn(-c2ccccc2)c1COC(=O)NC	none (no result: eIF4H inh, PABP FP inh, CRFR2-BP antag, PHOSPHO1 block)
CCC(=O)Nc1c2c(nn1-c1ccc(C)cc1C)CSC2	PHOSPHO1 block 86
O=S(=O)(c1ccccc1)c1cnn(-c2ccccc2)c1-c1ccc(F)cc1	CRFR2-BP antag 51
NC(=O)c1ccccc1NC(=O)COc1ccc2c(c1)OCO2	none
Cc1nnc(NC(=O)C2CC(=O)N(c3ccc4c(c3)OCCO4)C2)s1 (centres undefined)	none (no result: eIF4H inh, PABP FP inh, PHOSPHO1 block)
CSc1c[n+]2c(n1C)CCC2	PHOSPHO1 block 81.5
O=C(O)CCCCCN1C(=O)/C(=C\c2ccc(-c3ccc(Cl)cc3)o2)SC1=S	eIF4H inh 53.6, PABP FP inh 36.2
CCC1=C/C(=C/N(C)c2ccccc2)C(=O)S1	eIF4H inh 53, PABP FP inh 80
Cc1cccc(NC(=O)C(=O)NCCCc2ccccc2)c1	none (no result: PABP1 MLLE inh, CRFR2-BP antag)
O=C(N/N=C/c1ccc(-c2ccc(S(=O)(=O)Nc3ncccn3)cc2)o1)c1cc2ccccc2cc1O	eIF4H inh 83, PABP FP inh 52
O=C(c1ccco1)[C@@H]1[C@@H]2C(=O)N(c3ccccc3)C(=O)[C@@H]2C2c3ccccc3C=CN21 (some centres undefined)	PHOSPHO1 block 84.3
O=C(CC1C(=O)NCCN1C(=S)Nc1ccccc1)Nc1ccc2c(c1)OCCO2 (centres undefined)	none
O=C(OCc1ccccc1)N1C=CCC[C@@H]1c1c(Cl)cccc1Br	none (no result: eIF4H inh, PABP FP inh, CRFR2-BP antag, PHOSPHO1 block)
COc1ccc(-c2cnc(SCC(=O)Nc3ccc4c(c3)OCO4)n2Cc2ccco2)cc1	PHOSPHO1 block 102
